DT40 TDP1 CPT = qHTS for Inhibitors of human tyrosyl-DNA phosphodiesterase 1 (TDP1): qHTS in cells in presence of CPT; chicken DT40 Tdp1-/-;hTDP1 cells + 20 nM CPT, ATP luminescence, 48 h; Potency, µM (doses to about 46.2 µM), for the others: top-dose activity change, negative = growth inhibition, usual class: inhibitors; 12% of 420,000 active; AID 686979, 2013; further: potency means the concentration at half of the fitted maximal effect; nearly all actives have a fitted effect of over 55% in size
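Cell growth measured by CellTiter-Glo luminescence after a minimum 48 h, 37 C compound exposure with 20 nM CPT in Tdp1-knockout DT40 cells stably expressing hTDP1, seeded 400/well; qHTS titration format.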
RORgamma inh = qHTS for inhibitors of ROR gamma transcriptional activity | Nuclear receptor ROR-gamma (Mus musculus), P51450 | Drosophila S2 Gal4-RORgamma UAS-luciferase reporter, 20 h | Potency, µM (highest dose often 53.6 µM), without a hit: at the highest dose activity change, negative = inhibition, actives largely listed as inhibitors | 5.4% of 310,000 active | AID 2551, 2010; further: potency means the concentration at half of the fitted maximal effect; nearly all actives have a fitted effect of over 60% in size
Target sequence (P51450 whole entry, looked up, the tested form may be a part): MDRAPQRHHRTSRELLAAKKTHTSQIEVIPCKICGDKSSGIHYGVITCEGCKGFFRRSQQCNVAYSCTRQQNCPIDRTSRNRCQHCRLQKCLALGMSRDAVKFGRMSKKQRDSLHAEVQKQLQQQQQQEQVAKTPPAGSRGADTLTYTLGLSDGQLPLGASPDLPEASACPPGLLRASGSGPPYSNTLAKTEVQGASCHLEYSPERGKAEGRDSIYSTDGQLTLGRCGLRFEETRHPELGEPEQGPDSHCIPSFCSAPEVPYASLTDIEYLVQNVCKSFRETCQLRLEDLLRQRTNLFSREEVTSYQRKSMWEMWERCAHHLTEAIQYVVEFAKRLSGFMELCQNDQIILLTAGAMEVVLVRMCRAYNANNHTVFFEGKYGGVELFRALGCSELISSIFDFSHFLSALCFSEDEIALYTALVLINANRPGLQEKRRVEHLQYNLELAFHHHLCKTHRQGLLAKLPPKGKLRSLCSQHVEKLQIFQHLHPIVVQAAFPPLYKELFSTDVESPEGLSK
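Schneider cells (Drosophila), stable Gal4 DBD–ROR gamma + UAS-luc; 1 hr cmpd preincubation; Cu2+ induction 700 uM final; 20 hr ambient; luminescence.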
TDP1 cell noCPT = qHTS for Inhibitors of human tyrosyl-DNA phosphodiesterase 1 (TDP1): qHTS in cells in absence of CPT. 15% of 420,000 active. DT40 Tdp1-/- hTDP1 cells, no CPT, ATP luminescence, 48 h. Potency, µM (top dose mostly 46.2 µM), without a hit: at the highest dose activity change, negative = growth inhibition, actives largely listed as inhibitors. AID 686978, 2013; further: potency means the concentration at half of the fitted maximal effect; nearly all actives have a fitted effect of over 55% in size
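Compound effects on proliferation are scored in DT40 Tdp1-/-;hTDP1 cells in the absence of CPT. ATP levels (CellTiter-Glo luminescence) are recorded after a ≥48 hr, 37 °C incubation.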
IL-1B inflam inh = qHTS for Inhibitors of Inflammasome Signaling: IL-1-beta AlphaLISA Primary Screen; 4.7% of 360,000 active; activity change, % at 57.5 µM; THP-1 LPS/ATP IL-1B secretion, AlphaLISA, 16 h; stronger effect = lower value; in the data active means activity change below about -50%; inconclusive means mostly about -30% to -49%
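Secreted IL-1B measured by AlphaLISA bead assay after 16 h compound exposure of THP-1 cells; compounds (final up to 57.5 uM) added 1 h before LPS (250 ng/mL) and ATP (1.25 mM) stimulation; lower signal means less secretion.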
ELG1 repair inh = qHTS screen for small molecules that inhibit ELG1-dependent DNA repair in human embryonic kidney (HEK293T) cells expressing luciferase-tagged ELG1; HEK293T ELG1-luciferase reporter, luminescence, 16 h; DNA damage induced by 5-fluorouridine; Potency, µM (series often up to 46.1 µM), for inactives: top-dose activity change, negative = inhibition, hits mostly inhibitors; 2.3% of 330,000 active; further: potency means the concentration at half of the fitted maximal effect; nearly all actives have a fitted effect of over 55% in size
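DMSO vehicle served as the neutral condition. Each well held 2,000 cells given 5-fluorouridine plus compound; after 16 hr at 37 °C/5% CO2, ONE-Glo was added and luciferase measured 30 min later.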
Gal4-VP16 FLuc = VP16 counterscreen qHTS for inhibitors of ROR gamma transcriptional activity; Drosophila S2 Gal4-VP16 UAS-luciferase, luminescence, 20 h; Potency, µM (titrated, usually from 53.6 µM), inactives show at the highest dose activity, negative = inhibition, usual class: inhibitors; 3.5% of 310,000 active;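 further: Gal4-VP16 expression switched on by copper sulfate through the metallothionein promoter; potency means the concentration at half of the fitted maximal effect; nearly all actives have a fitted effect of over 50% in size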
* marks the source's active call; other numbers are inactive results; i = inactive; ? = inconclusive; / = not tested or not shown; [ ] = dose if it differs, or a comment. Only some compounds are listed: those with a hit (about 21% of all), similar ones and a draw of the others. Unless noted, the call rests on the fitted dose curve; in most records, active means well fitted curve in the direction sought with a large enough effect; inconclusive means small, poorly fitted or top-dose-only effect, or another doubt; inactive means no such curve, though single readings can be large; an effect the other way counts as inactive or inconclusive. On the % scale 0 is the no-effect control and ±100 the full control effect.

SMILES	DT40 TDP1 CPT	RORgamma inh	TDP1 cell noCPT	IL-1B inflam inh	ELG1 repair inh	Gal4-VP16 FLuc
COc1ccc(OCCSc2nnc3sc4ccccc4n23)cc1	?	16%	?	-79*	?	1%
CN(C)c1ccc(C(=O)N=c2sccn2C)cc1[N+](=O)[O-]	16%	19%	4%	?	?	21%
Cc1ccc(N2CCN(C(=O)c3cc4cc5ccc(C)cc5nc4s3)CC2C)cc1 (stereo not given)	0%	/	-2%	/	/	/
CCc1ccc2c(c1)N(CC(C)CN(C)C)c1ccccc1S2 (stereo not given)	?	/	15µM*	/	/	/
Cc1ccc(-n2ncc(C(=O)NCCN3CCN(C)CC3)c2C2CCN(C(=O)OC(C)(C)C)CC2)c(C)c1	-27%	/	?	/	/	/
Cc1ccc(/C=C2/SC(=S)N(CCC(=O)N3CCN(c4ccccc4)CC3)C2=O)cc1	/	?	/	/	12%	-16%
CCOC(=O)CS(=O)(=O)c1ccc(O)cc1	-1%	-13%	-1%	-92*	6%	-10%
C#C[C@]1(O)CC[C@H]2[C@H]3CCc4cc(O)ccc4[C@@H]3CC[C@@]21C	/	-1%	/	/	/	3%
Cc1ccc(S(=O)(=O)N2CCC(C(=O)Nc3ccc(S(=O)(=O)N4CCCC4)cc3)CC2)cc1C	?	/	18µM*	5	?	/
CC1=CC(C)(C)N=C(Nc2ccc(C)cc2)S1	?	?	?	-65*	?	-2%
O=C(NCC1CCN(Cc2ccccc2)CC1)[C@H]1O[C@@H](n2ccc(=O)[nH]c2=O)[C@H](O)[C@@H]1O	9%	/	-28%	22	/	/
CC(C)(C)OC(=O)Nc1ccccc1-n1nnnc1C(C(=O)c1ccccc1)N1CCN(c2ccccn2)CC1 (stereo not given)	?	/	?	-4	/	/
O=C(NCCN1C(=O)S/C(=C\c2ccc(OC(F)F)cc2)C1=O)C1=COCCO1	8.2µM*	/	7.3µM*	-1	-11%	/
CCCCSc1nc(SCC(=O)NCc2ccco2)c2c3c(sc2n1)COC(C)(CC)C3 (stereo not given)	-1%	-7%	-6%	-5	?	-11%
COc1ccc(C2CC(c3ccc(OC)cc3)n3nc(NC(=O)c4cccs4)nc3N2)cc1 (stereo not given)	?	5µM*	?	-18	-5%	?
Cc1cccc(C)c1NC(=O)COn1nnc2ccc(C(F)(F)F)cc21	-3%	-10%	-28%	0	-7%	3%
C=CCOc1cccc(/C=N/NC(=O)CN(c2cc(Cl)ccc2OC)S(=O)(=O)c2ccc(C)c([N+](=O)[O-])c2)c1	?	13%	16µM*	-7	-19%	-1%
Cc1c(CCOC(=O)c2ccccc2)sc[n+]1Cc1ccccc1	16µM*	29%	23µM*	3	-3%	-7%
Cc1nc2nc(NC(=O)c3ccc(F)cc3)[nH]n2c(=O)c1Cc1ccccc1	-2%	/	-2%	/	/	/
CCc1ccc(CNC(=O)COc2cc(=O)n(CC)c3ccccc23)cc1	?	/	26µM*	/	/	/
O/N=C1/CCc2cccc3cccc1c23	15%	38%	-8%	16	-15%	1%
CC(=O)N1CCc2cc(S(=O)(=O)CCC(=O)Nc3cc(C)cc(C)c3)ccc21	3%	-1%	2%	72	10%	-8%
CCOc1cc2c3c(c1)C1(Nc4ccccc4S1)C(=O)N3C(C)(C)CC2C (stereo not given)	18µM*	25%	?	15	?	0%
CCCOc1ccc(NC(=O)C(=O)NCCCn2ccnc2)cc1	-19%	21%	-5%	35	-3%	-8%
N/C(=N\c1nc2ccccc2o1)NC(=O)c1ccccc1F	-1%	2.5µM*	?	6	?	7.9µM*
SMILES	DT40 TDP1 CPT	RORgamma inh	TDP1 cell noCPT	IL-1B inflam inh	ELG1 repair inh	Gal4-VP16 FLuc
CCN1C(=O)/C(=C\c2cn(-c3ccccc3)nc2-c2cccnc2)SC1=S	15µM*	0%	?	9	13%	2%
C=CCn1c(CCNC(=O)c2ccc(Cl)c(Cl)c2)nnc1SCCOc1ccc(OC)cc1	?	?	26µM*	?	16µM*	?
COCOCCn1cc(CN2CCS(=O)(=O)N(Cc3ccc(-c4ccc(F)cc4)cc3)C(C(C)C)C2=O)nn1 (stereo not given)	?	/	18µM*	?	/	/
N#CC1C(=O)NC(=O)C(C#N)C12CCCC(C(F)(F)F)C2 (stereo not given)	-11%	/	3%	-7	/	/
COc1ccc(S(=O)(=O)Nc2ccccc2Cl)cc1NC(C)=O	-4%	-12%	-27%	7	12%	-13%
O=C(Nc1ccc(N2CCN(C(=O)c3cccs3)CC2)cc1)c1ccccc1F	?	-17%	18µM*	-62*	?	4%
CC(C)(C)OC(=O)N1CCC(C(=O)Nc2ccc(C(=O)NCc3ccccc3)cc2)CC1	16µM*	/	15µM*	14	/	/
COC(=O)CNC(=S)NC(=O)c1ccc(C(C)(C)C)cc1	-23%	6.3µM*	-27%	4	11%	-22%[10 µM]
Nc1c(C(=O)c2ccccc2)sc2c1c(=O)[nH]c(=O)n2-c1ccccc1	-26%	6%	-23%	24	?	-1%
CCCCn1c(=O)n(CC(=O)Nc2c(CC)cccc2CC)c(=O)c2c1nc(CO)n2CCC	-20%	7.1µM*	-26%	4	-5%	-2%
COc1ccc(-c2cc(C(=O)NCC3CCCCC3)[nH]n2)c(C)c1	?	/	?	-9	/	/
CCCC(c1nnnn1C1CCCC1)N1CCN(c2ccccc2F)CC1 (stereo not given)	?	-16%	23µM*	1	-5%	3%
C(=NNC1=NCCN1)c1ccnc2ccccc12	-4%	/	?	-103*	/	/
CNC(=O)C12CCC(C)(c3nc4cc(C)c(C)cc4nc31)C2(C)C (stereo not given)	-11%	6%	?	15	-11%	-5%

Screening results: PubChem, National Center for Advancing Translational Sciences (NCATS)
